For assay [1], the system named is Plasmodium falciparum Sir2 (PF13_0152, Sir2A). The assay is described as follows: Plasmodium falciparum Sir2A binding compounds – biochemical, small-molecule microarray, 635 nm fluorescence, primary screen (AID 1098).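 Further: score merges spot fluorescence intensity with its signal-to-noise ratio.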 Particulars: fluorescence 635 nm, higher = more signal.
Assay [2] in a line: probe aDKK1 binding to arrayed compounds – biochemical, biotinylated probe, 635/667 nm fluorescence, primary screen (AID 1099).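 Further: score merges 667nm spot fluorescence with signal to noise across triplicate slides.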 The note with it: small-molecule microarray, higher = more signal.
The nature of assay [3]: probe aCHRDL2 binding to arrayed compounds – biochemical, biotinylated probe, 635/667 nm fluorescence, primary screen (AID 1100). The note with it: small-molecule microarray, higher = more signal.
The nature of assay [4]: change in splice reporter luminescence, either direction, cell-based, HEK293, spliceosome inhibition project, primary screen (AID 1101).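 Further: HEK293 cells carrying a splicing-competent luciferase reporter gene; test concentration not given here.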 Particulars: HEK293 splicing luciferase reporter, 24 h, higher = more signal, called active from +8 up or from −8 down. A general note: A reporter such as luciferase makes a cellular process visible.
The target in assay [5] is Fibroblast growth factor 10 (Homo sapiens) (UniProt O15520). Put plainly: compounds binding fibroblast growth factor 10 – biochemical, small-molecule microarray, 635 nm fluorescence, primary screen (AID 1102). Particulars: FGF10 binding, fluorescence 635 nm, higher = more signal.
Chain of Fibroblast growth factor 10 (Homo sapiens) (O15520 whole entry, looked up): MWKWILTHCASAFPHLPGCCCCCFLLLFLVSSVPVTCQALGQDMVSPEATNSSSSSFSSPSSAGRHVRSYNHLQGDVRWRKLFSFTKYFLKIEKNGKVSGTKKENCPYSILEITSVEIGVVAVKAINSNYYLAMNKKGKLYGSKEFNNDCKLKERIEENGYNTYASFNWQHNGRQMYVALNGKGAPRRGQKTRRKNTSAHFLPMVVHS
The test system of assay [6] is glycogen synthase kinase-3 (GSK3A per assay name; protocol says GSK3B). Put plainly: compounds binding glycogen synthase kinase-3 – biochemical, small-molecule microarray, 635 nm fluorescence, GSK3A, primary screen (AID 1103). Further: the record names both GSK3A and GSK3B. The note with it: fluorescence 635 nm, higher = more signal.
The target in assay [7] is Epidermal growth factor receptor (Homo sapiens) (UniProt P00533). Put plainly: compounds binding epidermal growth factor receptor – biochemical, small-molecule microarray, 635 nm fluorescence, primary screen (AID 1104).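 Further: score merges 667 nm emission intensity with spot signal to noise over triplicate slides.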 Particulars: EGFR binding, higher = more signal.
Chain of Epidermal growth factor receptor (Homo sapiens) (P00533 whole entry, looked up): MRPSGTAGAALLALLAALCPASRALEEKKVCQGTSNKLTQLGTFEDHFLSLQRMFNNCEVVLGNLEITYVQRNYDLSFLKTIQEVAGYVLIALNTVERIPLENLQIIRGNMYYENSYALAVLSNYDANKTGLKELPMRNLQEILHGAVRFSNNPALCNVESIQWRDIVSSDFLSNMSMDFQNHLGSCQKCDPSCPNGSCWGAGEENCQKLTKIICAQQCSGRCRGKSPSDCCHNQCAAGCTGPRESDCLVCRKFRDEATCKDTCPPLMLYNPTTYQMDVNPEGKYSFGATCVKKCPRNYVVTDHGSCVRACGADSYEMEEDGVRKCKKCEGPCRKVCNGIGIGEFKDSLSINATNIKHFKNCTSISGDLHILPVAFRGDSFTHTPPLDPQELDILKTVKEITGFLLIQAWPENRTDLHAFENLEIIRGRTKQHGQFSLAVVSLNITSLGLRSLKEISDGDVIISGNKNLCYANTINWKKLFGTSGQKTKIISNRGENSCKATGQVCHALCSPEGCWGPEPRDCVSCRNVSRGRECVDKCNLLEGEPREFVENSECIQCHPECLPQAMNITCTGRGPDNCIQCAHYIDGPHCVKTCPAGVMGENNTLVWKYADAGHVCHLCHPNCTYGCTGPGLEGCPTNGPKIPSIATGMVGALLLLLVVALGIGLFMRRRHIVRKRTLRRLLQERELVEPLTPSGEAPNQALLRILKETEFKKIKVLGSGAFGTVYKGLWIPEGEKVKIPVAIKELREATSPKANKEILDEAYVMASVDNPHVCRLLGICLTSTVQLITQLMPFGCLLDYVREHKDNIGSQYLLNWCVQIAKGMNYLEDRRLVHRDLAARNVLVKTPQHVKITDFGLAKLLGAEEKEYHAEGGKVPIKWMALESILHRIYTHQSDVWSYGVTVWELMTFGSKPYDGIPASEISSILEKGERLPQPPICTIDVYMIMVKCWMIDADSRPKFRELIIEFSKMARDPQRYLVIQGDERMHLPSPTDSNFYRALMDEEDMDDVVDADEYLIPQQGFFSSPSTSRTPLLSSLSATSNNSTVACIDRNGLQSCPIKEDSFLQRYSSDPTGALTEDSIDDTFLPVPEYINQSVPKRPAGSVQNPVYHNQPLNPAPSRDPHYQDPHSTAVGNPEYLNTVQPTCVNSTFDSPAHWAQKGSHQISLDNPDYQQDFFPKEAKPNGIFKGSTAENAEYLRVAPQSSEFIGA
For assay [8], the target named is Follistatin-related protein 3 (Homo sapiens) (UniProt O95633). Put plainly: compounds binding follistatin-related protein 3 – biochemical, small-molecule microarray, 635 nm fluorescence, primary screen (AID 1105).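 Further: score merges emission near 667 nm and signal to noise per printed spot across three slides.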 The note with it: FSTL3 binding, higher = more signal.
Chain of Follistatin-related protein 3 (Homo sapiens) (O95633 whole entry, looked up): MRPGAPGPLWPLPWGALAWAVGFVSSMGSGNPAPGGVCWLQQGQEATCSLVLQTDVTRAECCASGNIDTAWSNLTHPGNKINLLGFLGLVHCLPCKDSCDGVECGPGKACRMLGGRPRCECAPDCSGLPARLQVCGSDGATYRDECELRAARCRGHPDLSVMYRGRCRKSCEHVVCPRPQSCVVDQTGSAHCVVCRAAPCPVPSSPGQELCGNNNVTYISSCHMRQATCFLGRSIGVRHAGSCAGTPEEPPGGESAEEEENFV
In assay [9] the target is Dickkopf-related protein 1 (Homo sapiens) (UniProt O94907). The assay is described as follows: small molecules binding DKK1 protein – biochemical, small-molecule microarray, 635 nm fluorescence scan, primary screen (AID 1106).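 Further: score merges emission near 667 nm with signal to noise over three replicate slides.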 Particulars: higher = more signal.
Chain of Dickkopf-related protein 1 (Homo sapiens) (O94907 whole entry, looked up): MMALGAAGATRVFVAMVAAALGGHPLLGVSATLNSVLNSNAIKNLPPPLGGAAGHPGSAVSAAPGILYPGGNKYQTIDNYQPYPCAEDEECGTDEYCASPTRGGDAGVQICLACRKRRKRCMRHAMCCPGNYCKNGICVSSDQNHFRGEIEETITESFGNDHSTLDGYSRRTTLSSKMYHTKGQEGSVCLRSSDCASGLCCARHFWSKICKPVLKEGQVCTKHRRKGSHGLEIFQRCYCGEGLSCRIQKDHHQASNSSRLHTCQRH
Assay [10] has as its system Inhibin beta A chain (activin A). Put plainly: small molecules binding activin A – biochemical, small-molecule microarray, 635 nm fluorescence scan, primary screen (AID 1107).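 Further: mouse activin A protein probed at 4.33 µg/mL on printed slides; score merges bound-protein fluorescence near 667 nm with spot signal-to-noise.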 Particulars: INHBA, higher = more signal.
Assay [11] concerns Human papillomavirus type 1a protein E7 (residues 44-93). Put plainly: small molecules binding HPV E7 44-93 – biochemical, small-molecule microarray, residues 44-93, 635 nm fluorescence, primary screen (AID 1108).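 Further: E7 fragment applied at 1 µg/mL in TBST for 1 h at 4 C; score combines spot fluorescence with its signal to noise ratio.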 Particulars: fluorescence 635 nm, higher = more signal.
Assay [12] in a line: hepatitis C replication reporter changes, two-sided – Huh7 cells, luciferase reporter, HCV replication inhibitor project, primary screen (AID 1109).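 Further: huh7 hepatoma cells harbouring a luciferase neomycin HCV replicon reporter; luciferase luminescence as measure of HCV replicon replication; test concentration not given here.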 The note with it: Huh7 HCV replicon luciferase reporter, 48 h; higher = more signal.
Assay [13] deals with Left-right determination factor 2 (Homo sapiens) (UniProt O00292). Put plainly: small molecules binding LEFTY2 protein – biochemical, small-molecule microarray, 635 nm fluorescence scan, primary screen (AID 1110). The note with it: higher = more signal.
Chain of Left-right determination factor 2 (Homo sapiens) (O00292 whole entry, looked up): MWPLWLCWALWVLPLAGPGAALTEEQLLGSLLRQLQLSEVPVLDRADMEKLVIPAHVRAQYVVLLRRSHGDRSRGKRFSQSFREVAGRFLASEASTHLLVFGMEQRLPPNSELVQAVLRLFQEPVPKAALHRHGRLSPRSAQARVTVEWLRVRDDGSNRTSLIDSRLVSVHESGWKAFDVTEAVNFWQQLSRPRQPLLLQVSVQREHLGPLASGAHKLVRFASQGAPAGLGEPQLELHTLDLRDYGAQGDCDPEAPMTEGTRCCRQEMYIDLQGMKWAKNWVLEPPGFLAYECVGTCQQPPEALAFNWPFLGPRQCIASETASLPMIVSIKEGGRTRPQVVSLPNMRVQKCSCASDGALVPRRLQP
Assay [14] has as its target Calmodulin-1 (Homo sapiens) (UniProt P0DP23). The assay is described as follows: small molecules binding calmodulin-1 with EGTA – biochemical, small-molecule microarray, Cy5-labelled CALM1, profiling panel (AID 1111).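 Further: labelled calmodulin applied in Tris saline Tween buffer holding calcium plus EGTA and DTT.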 The note with it: Cy5-CALM1 binding fluorescence, higher = more signal.
The target is the same in assay [15]. Put plainly: small molecules binding Ca-loaded calmodulin-1 – biochemical, small-molecule microarray, Cy5-labelled CALM1, plus calcium, artefact control for SMM control-protein annotation, profiling panel (AID 1112).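 Further: score merges spot fluorescence with signal to noise from triplicate slides.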 Particulars: Cy5-CALM1 binding fluorescence, higher = more signal.
Assay [16] in a line: probe aWnt5a binding to arrayed compounds – biochemical, biotinylated probe, 635/667 nm fluorescence, primary screen (AID 1113).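 Further: score merges 667 nm fluorescence intensity with signal-to-noise per printed feature.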 The note with it: small-molecule microarray, higher = more signal.
A short description of assay [17]: probe aShh binding to arrayed compounds – biochemical, biotinylated probe, 635/667 nm fluorescence, primary screen (AID 1114).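 Further: probe is biotin-labelled aShh protein from a stem cell growth factor screen; measures binding of labelled protein to compounds printed on the slide; score merges feature fluorescence at 667 nm with signal-to-noise.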 The note with it: small-molecule microarray, higher = more signal.
Assay [18] is described as follows: probe aNog binding to arrayed compounds – biochemical, biotinylated probe, 635/667 nm fluorescence, primary screen (AID 1115).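 Further: probe is biotinylated aNog protein used at 0.15 µg/mL for 1 h at 4 C; z-score combines 667 nm fluorescence of each spot with its signal to noise.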 The note with it: small-molecule microarray, higher = more signal.
Assay [19] concerns the target Torsin-1A-interacting protein 1 (Homo sapiens) (UniProt Q5JTV8). Put plainly: compound microarray binding of lysate hLAP1 – cell lysate, small-molecule microarray, COS7 lysate, 635/667 nm fluorescence, primary screen (AID 1116). The note with it: 635 nm fluorescence, higher = more signal.
The target in assay [20] is Alpha-bungarotoxin (Bungarus multicinctus) (UniProt P60615). The assay is described as follows: compounds binding labelled alpha-BTX control protein – biochemical, small-molecule microarray, Alexa647 label, 635/667 nm fluorescence, artefact control for SMM control protein annotation, profiling panel (AID 1117). Particulars: alpha-BTX-A647 binding fluorescence, higher = more signal.
Chain of Alpha-bungarotoxin (Bungarus multicinctus) (P60615 whole entry, looked up): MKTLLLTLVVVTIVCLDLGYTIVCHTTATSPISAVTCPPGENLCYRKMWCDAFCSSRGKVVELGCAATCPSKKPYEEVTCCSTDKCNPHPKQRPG

Each structure is given as a SMILES string. Activity calls are given as the source filed them.

Chain of Torsin-1A-interacting protein 1 (Homo sapiens) (Q5JTV8 whole entry, looked up): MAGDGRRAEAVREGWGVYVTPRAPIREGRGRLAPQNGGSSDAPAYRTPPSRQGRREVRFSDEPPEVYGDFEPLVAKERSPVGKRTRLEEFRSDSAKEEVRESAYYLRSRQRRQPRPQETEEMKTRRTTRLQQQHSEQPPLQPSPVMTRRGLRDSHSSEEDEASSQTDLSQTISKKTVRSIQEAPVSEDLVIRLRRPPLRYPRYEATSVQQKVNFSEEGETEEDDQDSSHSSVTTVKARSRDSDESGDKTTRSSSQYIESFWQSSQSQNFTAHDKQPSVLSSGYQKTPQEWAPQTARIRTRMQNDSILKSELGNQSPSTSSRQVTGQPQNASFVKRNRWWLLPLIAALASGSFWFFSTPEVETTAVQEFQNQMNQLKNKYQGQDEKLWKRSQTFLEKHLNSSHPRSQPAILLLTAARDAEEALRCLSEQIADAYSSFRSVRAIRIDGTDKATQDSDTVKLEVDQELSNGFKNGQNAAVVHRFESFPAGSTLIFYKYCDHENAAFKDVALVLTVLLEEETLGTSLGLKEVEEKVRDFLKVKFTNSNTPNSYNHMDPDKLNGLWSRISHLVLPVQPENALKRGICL

With `COc1ccc([Si](C)(C)[C@@H]2[C@@H](CC(=O)N(CCO)Cc3ccccc3)O[C@]3(C(=O)N(Cc4cccc(N5C(=O)c6cccc7cccc5c67)c4)c4ccccc43)[C@H]2C)cc1`, the composite z-score in assay [1] was 1.5; in assay [2], -0.277; in assay [3], 0.246; in [5], 0.0691; in assay [6], -0.727; in assay [7] it was 0.412. In addition, the composite z-score in assay [8] was 1.4; in assay [9] it was 0.816; in [10] it was 0.539; in assay [11], -0.726; in assay [13], 0.882; in assay [14], 0.222. For the same compound, the composite z-score in assay [15] was 0.234; in [16], -0.1; in assay [17], -0.209; in assay [18] it was -0.424; in [19], 0.566; in [20], 0.389. The results for the z-score in [4] and in assay [12] were -1.11 (inactive) and -3.94, respectively.
Turning to `COc1ccc([Si](C)(C)[C@@H]2[C@@H](CCO)O[C@]3(C(=O)N(Cc4ccc(N5CCCCC5=O)cc4)c4ccccc43)[C@H]2C)cc1`, the composite z-score is 1.15 in [1]; -0.128 in assay [2]; -0.756 in assay [3]; 1.21 in [5]; 0.83 in assay [6]; 0.336 in assay [7]. Also, the composite z-score in assay [8] was 0.87; in assay [9], 0.562; in assay [10], 0.669; in [11], -0.0334; in assay [13] it was 0.216; in [14] it was 0.121. Besides, the composite z-score was 0.188 in assay [15]; -0.0758 in [16]; 0.191 in [17]; 0.0989 in [18]; 0.467 in assay [19]; 0.0967 in assay [20]. Moreover, the z-score was -1.73 (inactive) in assay [4] and -5.11 in assay [12].
Consider `COC1OC[C@]2(C)[C@H]3C4=C(CN2C(=O)OC(C)(C)C)[C@H](C)C(CO)C(CO)C4CC[C@@H]13` (stereo not given in full), for which the composite z-score in [1] amounted to 0.422; in assay [2] it was 1.39; in assay [3] it was 1.52; in assay [5] it was 0.513; in assay [6], 1.18; in assay [7] it was 0.0188. The composite z-score in assay [8] was 0.823; in [9] it was -0.362; in [10], 1.17; in assay [11], 1.22; in [13], -0.134; in [14], 2.62. Moreover, the composite z-score in assay [15] is 1.39; in assay [16] it was -0.0007; in assay [17], 0.605; in [18], 1.04; in assay [19], 2.14; in assay [20] it was 2.39. For the same compound, the z-score is 2.09 (inactive) in assay [4] and -1.3 in assay [12].
Take `COCCOC(=O)N1C(=O)[C@@]2(c3cc(C#CC4=CCCCC4)ccc31)[C@H](C(N)=O)[C@H]1C(=O)O[C@H](c3ccccc3)[C@H](c3ccccc3)N1[C@@H]2c1ccccc1OCCO`: the composite z-score was 1.46 in assay [1]; 0.195 in [2]; 0.367 in [3]; 1.24 in assay [5]; 1.32 in [6]; 0.32 in assay [7]. Moreover, the composite z-score in assay [8] turned out to be 0.733; in assay [9], 0.707; in [10], 0.455; in [11], 0.22; in assay [13], 0.423; in assay [14], 0.994. Besides, the composite z-score in [15] is -0.121; in assay [16] it was 0.0839; in assay [17], 0.173; in assay [18] it was 0.0157; in [19], 1.25; in assay [20] it was 1.69. Also, the z-score is -1.88 (inactive) in assay [4] and -3.15 in assay [12].
As for `COC(=O)c1c2oc(c1C(=O)OC)C(=O)N(C)Cc1cn(nn1)C[C@H](Cc1ccccc1)NC(=O)N[C@H](CO)CC2`, the composite z-score in assay [1] is -0.595; in assay [2] it was -0.349; in assay [3], -0.264; in assay [5] it was -0.591; in assay [6], -0.94; in assay [7], -0.694. In addition, the composite z-score in [8] is -0.269; in assay [9], -0.316; in assay [10], -0.0248; in [11], -1.07; in [13], -0.683; in [14] it was -0.633. Besides, the composite z-score was -0.197 in [15]; -0.246 in assay [16]; -0.154 in [17]; -0.299 in assay [18]; -0.641 in assay [19]; -0.277 in [20]. For the same compound, the z-score in assay [4] is 0.322 (inactive); in assay [12], -1.18.

The values above are taken from PubChem BioAssay.
